{"source": "the supplement of paper PMC8728848", "binders": {"B1": {"name": "SefD (Salmonella enterica), Q9L6K6 (protein)", "chain": "GAYIIRGQNNSAHKLRIRIGGEDWQPDNSGIGMVSHSDFTNEFNIYYFGNGDIPVDTYLISIYATEIEL"}}, "assay_in_all_cases": "glycan array binding signal (z-score within array); higher = stronger binding", "conditions_in_all_cases": "glycan notation: IUPAC condensed, linker removed", "key": {"[1]": {"target": "Fuc(a1-2)Gal(b1-3)[Fuc(a1-4)]GlcNAc(b1-2)Man(a1-3)[Fuc(a1-2)Gal(b1-3)[Fuc(a1-4)]GlcNAc(b1-2)Man(a1-6)]Man(b1-4)GlcNAc(b1-4)GlcNAc", "outline": "(§1)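 The binding signal is a Z-score computed within each array and averaged over linkers. Arrays of the same protein sequence at different concentrations or buffers were also averaged together. Data originate from 3228 arrays in the Consortium for Functional Glycomics database, kept only where the protein sequence was available.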"}, "[2]": {"target": "Fuc(a1-2)Gal(b1-3)[Fuc(a1-4)]GlcNAc(b1-3)[Gal(b1-4)GlcNAc(b1-6)]Gal(b1-4)Glc", "outline": "as §1"}, "[3]": {"target": "Fuc(a1-2)Gal(b1-4)GlcNAc(b1-3)Gal(b1-4)GlcNAc(b1-3)Gal(b1-4)GlcNAc", "outline": "as §1"}, "[4]": {"target": "Fuc(a1-2)[Gal(a1-3)]Gal(b1-4)GlcNAc(b1-2)Man(a1-3)[Fuc(a1-2)[Gal(a1-3)]Gal(b1-4)GlcNAc(b1-2)Man(a1-6)]Man(b1-4)GlcNAc(b1-4)[Fuc(a1-6)]GlcNAc", "outline": "as §1"}, "[5]": {"target": "Fuc(a1-2)[Gal(a1-3)]Gal(b1-4)[Fuc(a1-3)]GlcNAc", "outline": "as §1"}, "[6]": {"target": "Fuc(a1-3)[Gal(b1-4)]Glc6S", "outline": "as §1"}, "[7]": {"target": "Fuc(a1-3)[Gal(b1-4)]GlcNAc(b1-4)Gal(b1-4)[Fuc(a1-3)]GlcNAc(b1-4)Gal(b1-4)[Fuc(a1-3)]GlcNAc", "outline": "as §1"}, "Fuc(a1-4)GlcNAc": {"target": "Fuc(a1-4)GlcNAc", "outline": "as §1"}, "[8]": {"target": "Gal(a1-4)Gal(b1-3)GlcNAc(b1-2)Man(a1-3)[Gal(a1-4)Gal(b1-3)GlcNAc(b1-2)Man(a1-6)]Man(b1-4)GlcNAc(b1-4)GlcNAc", "outline": "as §1"}, "Gal(a1-4)Gal(b1-4)Glc": {"target": "Gal(a1-4)Gal(b1-4)Glc", "outline": "as §1"}, "Gal(b1-3)Gal(b1-4)GlcNAc": {"target": "Gal(b1-3)Gal(b1-4)GlcNAc", "outline": "as §1"}, "[9]": {"target": "Gal(b1-4)GlcNAc(b1-2)[Gal(b1-4)GlcNAc(b1-6)]Man(a1-6)[Gal(b1-4)GlcNAc(b1-2)Man(a1-3)]Man(b1-4)GlcNAc(b1-4)GlcNAc", "outline": "as §1"}, "[10]": {"target": "Gal(b1-4)GlcNAc(b1-3)[Gal(b1-4)GlcNAc(b1-6)]Gal(b1-4)GlcNAc", "outline": "as §1"}, "[11]": {"target": "Gal(b1-4)GlcNAc(b1-3)[Gal(b1-4)GlcNAc(b1-6)]GalNAc", "outline": "as §1"}, "Gal6S(b1-4)Glc6S": {"target": "Gal6S(b1-4)Glc6S", "outline": "as §1"}, "[12]": {"target": "GalNAc(a1-3)Fuc(a1-2)Gal(b1-4)GlcNAc(b1-3)[GalNAc(a1-3)Fuc(a1-2)Gal(b1-4)GlcNAc(b1-6)]GalNAc", "outline": "as §1"}, "[13]": {"target": "GalNAc(b1-3)Gal(a1-6)Gal(b1-4)Glc", "outline": "as §1"}, "GalNAc(b1-3)GalNAc": {"target": "GalNAc(b1-3)GalNAc", "outline": "as §1"}, "[14]": {"target": "Glc(a1-6)Glc(a1-6)Glc(a1-6)Glc", "outline": "as §1"}, "GlcA(b1-3)Gal": {"target": "GlcA(b1-3)Gal", "outline": "as §1"}, "[15]": {"target": "GlcNAc(b1-3)Gal(b1-3)GalNAc", "outline": "as §1"}, "GlcNAc(b1-3)GalNAc": {"target": "GlcNAc(b1-3)GalNAc", "outline": "as §1"}, "[16]": {"target": "GlcNAc(b1-3)[GlcNAc(b1-6)]GalNAc", "outline": "as §1"}, "GlcNAc(b1-4)GlcNAc": {"target": "GlcNAc(b1-4)GlcNAc", "outline": "as §1"}, "GlcNAc3Prop(b1-4)GlcNAc": {"target": "GlcNAc3Prop(b1-4)GlcNAc", "outline": "as §1"}, "[17]": {"target": "Man(a1-2)Man(a1-3)[Man(a1-2)Man(a1-6)]Man(a1-6)[Man(a1-2)Man(a1-2)Man(a1-3)]Man(b1-4)GlcNAc(b1-4)GlcNAc", "outline": "as §1"}, "[18]": {"target": "Neu5Ac(a2-3)Gal(b1-3)GalNAc(b1-4)[Neu5Ac(a2-3)]Gal(b1-4)Glc", "outline": "as §1"}, "[19]": {"target": "Neu5Ac(a2-3)Gal(b1-3)GlcNAc", "outline": "as §1"}, "[20]": {"target": "Neu5Ac(a2-3)Gal(b1-3)GlcNAc6S", "outline": "as §1"}, "[21]": {"target": "Neu5Ac(a2-3)Gal(b1-3)[Neu5Ac(a2-6)]GalNAc", "outline": "as §1"}, "[22]": {"target": "Neu5Ac(a2-3)Gal(b1-4)GlcNAc(b1-6)[Gal(b1-3)]GalNAc", "outline": "as §1"}, "[23]": {"target": "Neu5Ac(a2-3)Gal(b1-4)[Fuc(a1-3)]GlcNAc(b1-3)GalNAc", "outline": "as §1"}, "[24]": {"target": "Neu5Ac(a2-3)Gal(b1-4)[Fuc(a1-3)]GlcNAc(b1-6)[Gal(b1-3)]GalNAc", "outline": "as §1"}, "[25]": {"target": "Neu5Ac(a2-6)Gal(b1-4)GlcNAc(b1-2)Man(a1-6)[GlcNAc(b1-2)Man(a1-3)]Man(b1-4)GlcNAc(b1-4)GlcNAc", "outline": "as §1"}, "[26]": {"target": "Neu5Ac(a2-6)GlcNAc(b1-4)GlcNAc(b1-4)GlcNAc", "outline": "as §1"}, "[27]": {"target": "Neu5Ac(a2-8)Neu5Ac(a2-3)Gal(b1-4)Glc", "outline": "as §1"}, "[28]": {"target": "Neu5Ac(a2-8)Neu5Ac(a2-3)[Gal(b1-3)GalNAc(b1-4)]Gal(b1-4)Glc", "outline": "as §1"}}, "note": "Only a selection was taken, and the strongest signals are over-represented in it overall."}
{"binder": "B1", "values": [{"measurement": "glycan array binding signal (z-score)", "setting": "[1]", "value": -0.362}, {"measurement": "glycan array binding signal (z-score)", "setting": "[2]", "value": 5.83}, {"measurement": "glycan array binding signal (z-score)", "setting": "[3]", "value": -0.043}, {"measurement": "glycan array binding signal (z-score)", "setting": "[4]", "value": -0.413}, {"measurement": "glycan array binding signal (z-score)", "setting": "[5]", "value": -0.401}, {"measurement": "glycan array binding signal (z-score)", "setting": "[6]", "value": -0.328}, {"measurement": "glycan array binding signal (z-score)", "setting": "[7]", "value": -0.46}, {"measurement": "glycan array binding signal (z-score)", "setting": "Fuc(a1-4)GlcNAc", "value": 2.37}, {"measurement": "glycan array binding signal (z-score)", "setting": "[8]", "value": -0.091}, {"measurement": "glycan array binding signal (z-score)", "setting": "Gal(a1-4)Gal(b1-4)Glc", "value": -0.442}, {"measurement": "glycan array binding signal (z-score)", "setting": "Gal(b1-3)Gal(b1-4)GlcNAc", "value": 2.24}, {"measurement": "glycan array binding signal (z-score)", "setting": "[9]", "value": 0.127}, {"measurement": "glycan array binding signal (z-score)", "setting": "[10]", "value": -0.614}, {"measurement": "glycan array binding signal (z-score)", "setting": "[11]", "value": -0.441}, {"measurement": "glycan array binding signal (z-score)", "setting": "Gal6S(b1-4)Glc6S", "value": -0.435}, {"measurement": "glycan array binding signal (z-score)", "setting": "[12]", "value": 5.38}, {"measurement": "glycan array binding signal (z-score)", "setting": "[13]", "value": -0.631}, {"measurement": "glycan array binding signal (z-score)", "setting": "GalNAc(b1-3)GalNAc", "value": -0.05}, {"measurement": "glycan array binding signal (z-score)", "setting": "[14]", "value": -0.319}, {"measurement": "glycan array binding signal (z-score)", "setting": "GlcA(b1-3)Gal", "value": -0.456}, {"measurement": "glycan array binding signal (z-score)", "setting": "[15]", "value": -0.29}, {"measurement": "glycan array binding signal (z-score)", "setting": "GlcNAc(b1-3)GalNAc", "value": -0.427}, {"measurement": "glycan array binding signal (z-score)", "setting": "[16]", "value": -0.43}, {"measurement": "glycan array binding signal (z-score)", "setting": "GlcNAc(b1-4)GlcNAc", "value": 0.15}, {"measurement": "glycan array binding signal (z-score)", "setting": "GlcNAc3Prop(b1-4)GlcNAc", "value": 6.32}, {"measurement": "glycan array binding signal (z-score)", "setting": "[17]", "value": -0.324}, {"measurement": "glycan array binding signal (z-score)", "setting": "[18]", "value": -0.395}, {"measurement": "glycan array binding signal (z-score)", "setting": "[19]", "value": -0.336}, {"measurement": "glycan array binding signal (z-score)", "setting": "[20]", "value": -0.237}, {"measurement": "glycan array binding signal (z-score)", "setting": "[21]", "value": 2.7}, {"measurement": "glycan array binding signal (z-score)", "setting": "[22]", "value": 3.13}, {"measurement": "glycan array binding signal (z-score)", "setting": "[23]", "value": 11.3}, {"measurement": "glycan array binding signal (z-score)", "setting": "[24]", "value": -0.092}, {"measurement": "glycan array binding signal (z-score)", "setting": "[25]", "value": -0.228}, {"measurement": "glycan array binding signal (z-score)", "setting": "[26]", "value": -0.293}, {"measurement": "glycan array binding signal (z-score)", "setting": "[27]", "value": 0.431}, {"measurement": "glycan array binding signal (z-score)", "setting": "[28]", "value": 0.969}]}
